According to PubChem BioAssay:
Activity calls are given as the source filed them.

Key:
[1] = system: PRMT1 (protein arginine N-methyltransferase 1); assay: PRMT1 binders on small-molecule microarrays, primary screen, biochemical, small-molecule microarray, 635 nm fluorescence (AID 1088); conditions: small-molecule microarray binding, higher = more signal;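 also: binding of Prmt1 protein to compounds spotted on small-molecule microarray slides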
[2] = yeast growth modulation, basal conditions, primary screen, YJM789 clinical isolate, OD600, 24 h (AID 1089);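 also: growth of clinical yeast isolate S. cerevisiae YJM 789 seeded 1000 cells per well; test concentration not given here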; conditions: S. cerevisiae YJM789 growth, higher = more signal, called active from +8 up or from −8 down
[3] = fission yeast growth modulation, primary screen, strain 972, OD600, 24 h, no modulator (AID 1090);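 also: basal condition with compound alone and no growth modifier present; test concentration not given here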; conditions: S. pombe 972 growth, higher = more signal, called active from +8 up or from −8 down
[4] = S. cerevisiae growth modulation with rapamycin, primary screen, strain BY4716, OD600, 96 h (AID 1091); conditions: higher = more signal, called active from +8 up or from −8 down; also: test concentration not given here
[5] = molecular target: Torsin-1A-interacting protein 2 (Homo sapiens) (UniProt Q8NFQ8); assay: LULL1 binders on small-molecule microarray, primary screen, cell lysate, human LULL1 lysate, 635/667 nm fluorescence (AID 1092); conditions: hLULL1 lysate binding, 635 nm fluorescence, higher = more signal;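 also: probe is lysate of COS7 cells overexpressing human LULL1; score merges per-feature 667 nm fluorescence with signal-to-noise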
[6] = E. coli growth modulation, two-sided OD650, primary screen, E. coli filamentation project, strain DRC41, 24 h (AID 1093); conditions: OD650, 24 h, higher = more signal, called active from +8 up or from −8 down;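 also: MC1000 strain lacking acrAB efflux and sulA so SOS filamentation is blocked; test concentration not given here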
[7] = small-molecule microarray binders of probe aLefty2, primary screen, biochemical, biotinylated probe, 635/667 nm fluorescence (AID 1094); conditions: higher = more signal;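 also: score merges spot fluorescence near 667 nm with spot signal-to-noise ratio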
[8] = system: Noggin (protein binding on small-molecule microarray); assay: Noggin binders on small-molecule microarray, primary screen, biochemical, 635/667 nm fluorescence (AID 1095); conditions: 635 nm fluorescence, higher = more signal;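 also: score merges 667 nm feature fluorescence with signal to noise over triplicate slides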
[9] = molecular target: Neurogenic locus notch homolog protein 3 (Homo sapiens) (UniProt Q9UM47); assay: NOTCH3 binders on small-molecule microarray, primary screen, biochemical, 635/667 nm fluorescence (AID 1096); conditions: NOTCH3 binding, 635 nm fluorescence, higher = more signal
[10] = small-molecule microarray binders of probe aEGFR, primary screen, biochemical, biotinylated probe, 635/667 nm fluorescence (AID 1097); conditions: higher = more signal;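 also: probe is a biotinylated anti-EGFR antibody binding compounds printed on slides; score combines fluorescence near 667 nm and signal to noise of each spot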
[11] = system: Plasmodium falciparum Sir2 (PF13_0152, Sir2A); assay: pfSir2 binders on small-molecule microarrays, primary screen, biochemical, small-molecule microarray, 635 nm fluorescence (AID 1098); conditions: small-molecule microarray binding, fluorescence 635 nm; higher = more signal;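 also: score merges spot fluorescence intensity with its signal-to-noise ratio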
[12] = small-molecule microarray binders of probe aDKK1, primary screen, biochemical, biotinylated probe, 635/667 nm fluorescence (AID 1099); conditions: higher = more signal;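 also: score merges 667nm spot fluorescence with signal to noise across triplicate slides; reference of the scale not given here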
[13] = small-molecule microarray binders of probe aCHRDL2, primary screen, biochemical, biotinylated probe, 635/667 nm fluorescence (AID 1100); conditions: higher = more signal
[14] = splicing luciferase reporter signal modulators, primary screen, spliceosome inhibition project, cell-based, HEK293, splice +/- reporter (AID 1101); conditions: luminescence, 24 h, higher = more signal, called active from +8 up or from −8 down;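 also: HEK293 cells carrying a splicing-competent luciferase reporter gene; test concentration not given here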
[15] = molecular target: Fibroblast growth factor 10 (Homo sapiens) (UniProt O15520); assay: FGF10 binders on small-molecule microarrays, primary screen, biochemical, small-molecule microarray, 635 nm fluorescence (AID 1102); conditions: FGF10 binding, fluorescence 635 nm, higher = more signal
[16] = system: glycogen synthase kinase-3 (GSK3A per assay name; protocol says GSK3B); assay: GSK3 binders on small-molecule microarrays, primary screen, biochemical, small-molecule microarray, 635 nm fluorescence, GSK3A (AID 1103); conditions: small-molecule microarray binding, fluorescence 635 nm; higher = more signal; also: the record names both GSK3A and GSK3B
[17] = molecular target: Epidermal growth factor receptor (Homo sapiens) (UniProt P00533); assay: EGFR binders on small-molecule microarrays, primary screen, biochemical, small-molecule microarray, 635 nm fluorescence (AID 1104); conditions: EGFR binding, higher = more signal;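 also: score merges 667 nm emission intensity with spot signal to noise over triplicate slides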
[18] = molecular target: Follistatin-related protein 3 (Homo sapiens) (UniProt O95633); assay: FSTL3 binders on small-molecule microarrays, primary screen, biochemical, small-molecule microarray, 635 nm fluorescence (AID 1105); conditions: FSTL3 binding, higher = more signal;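 also: score merges emission near 667 nm and signal to noise per printed spot across three slides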
[19] = molecular target: Dickkopf-related protein 1 (Homo sapiens) (UniProt O94907); assay: DKK1 binders on small-molecule microarrays, primary screen, biochemical, small-molecule microarray, 635 nm fluorescence scan (AID 1106); conditions: DKK1 binding, higher = more signal;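 also: score merges emission near 667 nm with signal to noise over three replicate slides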
[20] = system: Inhibin beta A chain (activin A); assay: INHBA (activin A) binders on microarrays, primary screen, biochemical, small-molecule microarray, 635 nm fluorescence scan (AID 1107); conditions: small-molecule microarray binding, higher = more signal;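 also: mouse activin A protein probed at 4.33 µg/mL on printed slides; score merges bound-protein fluorescence near 667 nm with spot signal-to-noise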

Sequence of Fibroblast growth factor 10 (Homo sapiens) (O15520 whole entry, looked up): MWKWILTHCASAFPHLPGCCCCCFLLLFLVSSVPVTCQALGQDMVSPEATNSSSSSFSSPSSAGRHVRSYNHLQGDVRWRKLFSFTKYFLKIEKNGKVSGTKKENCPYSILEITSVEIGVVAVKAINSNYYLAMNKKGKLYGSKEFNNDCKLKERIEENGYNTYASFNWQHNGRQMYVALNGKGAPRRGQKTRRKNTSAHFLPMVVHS
Sequence of Follistatin-related protein 3 (Homo sapiens) (O95633 whole entry, looked up): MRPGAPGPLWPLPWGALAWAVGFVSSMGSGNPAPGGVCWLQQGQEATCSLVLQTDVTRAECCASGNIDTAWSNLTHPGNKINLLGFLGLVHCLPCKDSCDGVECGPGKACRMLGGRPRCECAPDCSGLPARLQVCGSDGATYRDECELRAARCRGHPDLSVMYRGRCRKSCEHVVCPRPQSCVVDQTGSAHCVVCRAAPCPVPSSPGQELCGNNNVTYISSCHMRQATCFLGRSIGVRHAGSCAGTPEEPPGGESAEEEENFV
Sequence of Torsin-1A-interacting protein 2 (Homo sapiens) (Q8NFQ8 whole entry, looked up): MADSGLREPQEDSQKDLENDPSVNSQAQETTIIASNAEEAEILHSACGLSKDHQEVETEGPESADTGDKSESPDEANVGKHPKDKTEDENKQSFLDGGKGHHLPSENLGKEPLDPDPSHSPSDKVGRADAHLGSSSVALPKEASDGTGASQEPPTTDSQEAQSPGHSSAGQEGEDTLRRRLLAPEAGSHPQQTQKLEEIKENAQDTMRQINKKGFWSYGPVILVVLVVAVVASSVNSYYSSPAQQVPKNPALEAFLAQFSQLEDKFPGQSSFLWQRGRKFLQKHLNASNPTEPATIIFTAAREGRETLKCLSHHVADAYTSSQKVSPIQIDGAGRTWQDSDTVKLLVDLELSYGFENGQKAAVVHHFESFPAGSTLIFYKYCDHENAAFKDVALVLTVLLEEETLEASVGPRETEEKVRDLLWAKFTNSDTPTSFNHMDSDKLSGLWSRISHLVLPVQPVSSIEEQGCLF
Sequence of Neurogenic locus notch homolog protein 3 (Homo sapiens) (Q9UM47 whole entry, looked up): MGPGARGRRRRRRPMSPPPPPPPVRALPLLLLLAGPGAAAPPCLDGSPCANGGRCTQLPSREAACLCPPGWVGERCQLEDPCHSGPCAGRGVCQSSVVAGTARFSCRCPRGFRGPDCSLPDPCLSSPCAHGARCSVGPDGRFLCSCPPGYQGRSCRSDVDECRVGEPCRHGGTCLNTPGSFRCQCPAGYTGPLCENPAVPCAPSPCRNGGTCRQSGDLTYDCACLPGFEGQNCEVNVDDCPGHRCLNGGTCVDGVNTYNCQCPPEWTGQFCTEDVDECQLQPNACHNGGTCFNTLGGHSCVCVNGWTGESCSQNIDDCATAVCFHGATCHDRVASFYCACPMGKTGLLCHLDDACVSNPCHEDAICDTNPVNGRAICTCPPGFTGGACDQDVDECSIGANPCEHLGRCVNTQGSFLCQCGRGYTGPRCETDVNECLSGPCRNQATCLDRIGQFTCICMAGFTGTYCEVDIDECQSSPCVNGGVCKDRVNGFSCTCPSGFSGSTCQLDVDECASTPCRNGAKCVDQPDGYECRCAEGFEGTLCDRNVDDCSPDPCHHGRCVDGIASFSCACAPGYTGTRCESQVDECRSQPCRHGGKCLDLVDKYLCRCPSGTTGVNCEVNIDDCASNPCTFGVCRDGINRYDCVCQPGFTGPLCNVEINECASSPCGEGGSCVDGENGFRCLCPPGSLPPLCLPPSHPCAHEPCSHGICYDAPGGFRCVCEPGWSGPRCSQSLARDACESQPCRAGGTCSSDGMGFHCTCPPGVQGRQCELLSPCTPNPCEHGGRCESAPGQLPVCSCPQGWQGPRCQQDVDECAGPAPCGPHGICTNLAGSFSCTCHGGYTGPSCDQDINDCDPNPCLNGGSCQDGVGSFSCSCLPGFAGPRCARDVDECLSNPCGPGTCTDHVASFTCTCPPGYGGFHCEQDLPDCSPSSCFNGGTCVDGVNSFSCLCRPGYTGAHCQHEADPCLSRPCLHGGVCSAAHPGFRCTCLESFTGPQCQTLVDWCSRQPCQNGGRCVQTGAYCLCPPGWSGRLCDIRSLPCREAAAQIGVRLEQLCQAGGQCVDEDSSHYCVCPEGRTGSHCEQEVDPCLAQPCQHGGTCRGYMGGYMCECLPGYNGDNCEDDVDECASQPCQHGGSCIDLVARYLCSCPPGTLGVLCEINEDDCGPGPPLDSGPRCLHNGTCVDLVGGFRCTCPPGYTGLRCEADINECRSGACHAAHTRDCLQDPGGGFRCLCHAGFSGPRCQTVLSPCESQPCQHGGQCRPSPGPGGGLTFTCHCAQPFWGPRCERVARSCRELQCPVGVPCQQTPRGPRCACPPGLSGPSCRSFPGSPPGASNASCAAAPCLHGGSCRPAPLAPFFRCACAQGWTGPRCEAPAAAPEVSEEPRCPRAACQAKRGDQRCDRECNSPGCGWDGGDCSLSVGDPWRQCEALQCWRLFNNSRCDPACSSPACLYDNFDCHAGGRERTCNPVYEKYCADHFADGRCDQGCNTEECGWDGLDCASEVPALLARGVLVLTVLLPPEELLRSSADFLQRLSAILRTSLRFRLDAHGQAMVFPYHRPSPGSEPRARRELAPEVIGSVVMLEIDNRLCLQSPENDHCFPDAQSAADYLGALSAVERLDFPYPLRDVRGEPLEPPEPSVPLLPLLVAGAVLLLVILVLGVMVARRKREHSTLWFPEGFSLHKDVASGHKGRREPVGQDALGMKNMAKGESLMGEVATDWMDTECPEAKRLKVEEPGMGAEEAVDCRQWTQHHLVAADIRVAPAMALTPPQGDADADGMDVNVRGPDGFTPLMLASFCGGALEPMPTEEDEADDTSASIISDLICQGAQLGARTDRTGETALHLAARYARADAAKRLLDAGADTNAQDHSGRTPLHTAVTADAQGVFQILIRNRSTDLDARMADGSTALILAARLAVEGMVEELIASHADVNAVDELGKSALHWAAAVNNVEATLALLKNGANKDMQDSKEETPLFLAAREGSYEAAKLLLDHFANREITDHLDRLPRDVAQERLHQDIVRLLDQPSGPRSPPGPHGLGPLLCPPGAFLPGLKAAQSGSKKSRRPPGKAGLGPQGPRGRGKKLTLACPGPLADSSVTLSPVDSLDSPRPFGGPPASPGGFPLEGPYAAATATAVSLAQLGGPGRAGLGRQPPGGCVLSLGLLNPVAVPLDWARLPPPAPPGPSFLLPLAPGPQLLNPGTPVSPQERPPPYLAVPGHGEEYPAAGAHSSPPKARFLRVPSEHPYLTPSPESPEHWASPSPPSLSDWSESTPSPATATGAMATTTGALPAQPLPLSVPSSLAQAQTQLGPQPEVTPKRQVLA
Sequence of Dickkopf-related protein 1 (Homo sapiens) (O94907 whole entry, looked up): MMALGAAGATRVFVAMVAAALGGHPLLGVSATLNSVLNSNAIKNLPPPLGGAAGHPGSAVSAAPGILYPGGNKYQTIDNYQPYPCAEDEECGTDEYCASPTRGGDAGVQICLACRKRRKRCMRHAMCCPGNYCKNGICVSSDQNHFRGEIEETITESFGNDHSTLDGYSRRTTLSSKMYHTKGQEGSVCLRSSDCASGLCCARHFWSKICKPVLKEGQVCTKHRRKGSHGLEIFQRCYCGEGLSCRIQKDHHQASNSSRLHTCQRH
Sequence of Epidermal growth factor receptor (Homo sapiens) (P00533 whole entry, looked up): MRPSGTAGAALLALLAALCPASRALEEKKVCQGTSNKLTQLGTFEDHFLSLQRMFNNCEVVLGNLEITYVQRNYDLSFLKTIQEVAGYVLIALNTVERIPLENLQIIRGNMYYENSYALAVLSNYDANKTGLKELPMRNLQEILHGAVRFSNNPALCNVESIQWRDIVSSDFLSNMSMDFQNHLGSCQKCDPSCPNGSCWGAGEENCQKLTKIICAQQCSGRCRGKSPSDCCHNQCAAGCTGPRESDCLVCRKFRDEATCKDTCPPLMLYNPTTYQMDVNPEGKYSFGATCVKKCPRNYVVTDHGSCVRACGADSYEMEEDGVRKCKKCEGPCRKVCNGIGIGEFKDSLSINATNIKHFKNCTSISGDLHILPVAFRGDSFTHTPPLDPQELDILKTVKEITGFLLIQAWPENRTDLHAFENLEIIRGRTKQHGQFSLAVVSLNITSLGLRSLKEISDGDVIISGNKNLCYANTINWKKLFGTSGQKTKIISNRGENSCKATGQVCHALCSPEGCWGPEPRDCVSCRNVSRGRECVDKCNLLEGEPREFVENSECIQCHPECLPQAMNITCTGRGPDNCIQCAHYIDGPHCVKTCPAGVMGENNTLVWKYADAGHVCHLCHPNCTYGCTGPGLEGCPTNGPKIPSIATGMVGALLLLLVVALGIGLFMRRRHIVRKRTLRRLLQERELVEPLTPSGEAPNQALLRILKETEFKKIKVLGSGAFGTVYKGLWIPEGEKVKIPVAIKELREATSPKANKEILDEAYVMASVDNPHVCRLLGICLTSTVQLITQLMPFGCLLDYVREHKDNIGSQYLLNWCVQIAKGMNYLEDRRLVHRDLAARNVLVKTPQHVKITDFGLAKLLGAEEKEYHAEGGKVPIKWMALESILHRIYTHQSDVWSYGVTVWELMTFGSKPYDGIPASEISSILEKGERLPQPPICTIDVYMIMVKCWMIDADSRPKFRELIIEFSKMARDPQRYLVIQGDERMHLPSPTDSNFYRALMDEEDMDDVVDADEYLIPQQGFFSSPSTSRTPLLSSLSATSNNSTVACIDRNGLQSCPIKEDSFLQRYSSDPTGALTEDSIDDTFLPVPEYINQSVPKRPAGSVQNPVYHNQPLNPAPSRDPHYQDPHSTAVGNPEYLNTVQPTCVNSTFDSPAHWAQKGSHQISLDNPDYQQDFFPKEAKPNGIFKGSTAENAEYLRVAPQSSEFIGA

SMILES	composite z-score [1]	z-score [2]	z-score [3]	z-score [4]	composite z-score [5]	z-score [6]	composite z-score [7]	composite z-score [8]	composite z-score [9]	composite z-score [10]	composite z-score [11]	composite z-score [12]	composite z-score [13]	z-score [14]	composite z-score [15]	composite z-score [16]	composite z-score [17]	composite z-score [18]	composite z-score [19]	composite z-score [20]
O=C1C2C=CC(C(O)c3cc(C(F)(F)F)cc(C(F)(F)F)c3)N(Nc3ccccc3F)C2C(=O)N1c1ccccc1 (stereo not given)	1.11	0.503 (inactive)	0.854 (inactive)	6.9 (inactive)	3.19	-1.99 (inactive)	0.0655	-0.989	1.07	0.0061	0.99	1.09	1.03	0.537 (inactive)	0.223	0.708	-0.855	-0.19	-0.795	0.37
C=C(COC)/C(=C/C[C@@H](OC(=O)c1ccncc1)c1ccccc1OCCO)c1cc(C(=O)OC)ccc1OC	0.768	-0.833 (inactive)	-0.778 (inactive)	0.351 (inactive)	0.703	0.0184 (inactive)	-0.106	-0.341	-0.0686	-0.178	-0.979	-0.0241	0.445	2.66 (inactive)	-0.0528	-0.628	-0.796	-0.354	-0.276	0.845
CC(=O)n1cc(C(O)C2C=CC3C(=O)N(c4ccccc4)C(=O)C3N2Nc2ccc(C(C)C)cc2)c2ccccc21 (stereo not given)	1.22	-0.314 (inactive)	0.713 (inactive)	0.0496 (inactive)	3.27	-0.811 (inactive)	0.353	-0.706	1.04	0.0786	1.17	0.389	0.883	0.811 (inactive)	0.881	1.1	0.281	0.766	0.076	1.02
O=C1C2C=CC(C(O)c3ccco3)N(Nc3ccccc3)C2C(=O)N1c1ccccc1 (stereo not given)	-0.182	0.928 (inactive)	0.0851 (inactive)	0.662 (inactive)	1.13	-0.353 (inactive)	-0.147	-0.569	0.504	-0.192	0.576	0.144	0.878	0.14 (inactive)	-0.322	-0.678	-0.616	-0.713	-0.555	0.781
O=C1C[C@@](C(=O)NCc2ccccc2)(c2ccc([N+](=O)[O-])cc2)[C@@H](c2ccc(CO)cc2I)N1CC12CC3CC(CC(C3)C1)C2	1.55	-0.369 (inactive)	-0.613 (inactive)	2.84 (inactive)	2.61	-0.343 (inactive)	0.0578	1.8	1.09	0.0042	1.05	-0.0517	0.214	-0.218 (inactive)	1.31	0.794	0.547	1.44	0.578	-0.0204
[N-]=[N+]=Nc1ccccc1C[C@]1(C(=O)NCc2ccccc2)COC(c2ccc(OCCCO)cc2)=N1	1.32	1.04 (inactive)	0.184 (inactive)	32.1 (active)	3.33	1.04 (inactive)	0.0573	0.544	1.08	-0.0669	1.26	0.187	0.869	0.439 (inactive)	1.16	1.23	-0.404	1.01	-0.537	0.386
CN1C(=O)[C@@H]2[C@@H](CC(COc3ccccc3)=C([C@H](O)CCc3ccccc3)[C@@H]2CO)C1=O	-0.268	0.0937 (inactive)	-1.87 (inactive)	-0.537 (inactive)	-0.551	2.41 (inactive)	-0.0971	-0.358	-0.932	-0.0947	-0.194	-0.0537	-0.317	-0.165 (inactive)	-0.0903	-0.621	0.218	-0.0809	0.298	0.484
CN(C)C(=O)[C@@]1(Cc2ccccc2)COC(c2ccc(OCCCO)cc2)=N1	0.243	-0.0054 (inactive)	-4.61 (inactive)	-1.59 (inactive)	2.87	1.31 (inactive)	0.137	-0.955	-0.451	0.0005	0.429	-0.246	-0.0283	-0.781 (inactive)	-0.304	0.792	0.197	-0.718	-0.59	-0.512
COCCOC(=O)N1C(=O)[C@@]2(c3cc(C#CCNC(N)=O)ccc31)[C@H](c1ccc(O)cc1)N1[C@H](c3ccccc3)[C@H](c3ccccc3)OC(=O)[C@H]1[C@@H]2C(N)=O	-1.22	0.878 (inactive)	0.0929 (inactive)	0.374 (inactive)	-0.841	1.04 (inactive)	-0.294	-1.99	-1.15	-0.406	-0.583	-0.224	0.444	0.00136 (inactive)	-1.62	-1.32	-1.9	-2.16	-1.86	-1.08
CC(C)C(=C=CC[C@@H](O)c1cccc(OCCO)c1)C[C@@H](O)COCc1ccccc1	0.566	-0.978 (inactive)	-1.55 (inactive)	-0.845 (inactive)	0.493	1.61 (inactive)	-0.133	0.573	0.541	-0.203	1.04	-0.119	-0.118	-0.952 (inactive)	0.543	-0.174	-0.208	0.178	-0.445	0.198
CC(C)(C)OC(=O)CC[C@]12N=C(c3ccc(OCCCO)cc3)O[C@H]1c1ccccc1N(Cc1ccccc1)C2=O	1.54	0.429 (inactive)	-1.1 (inactive)	5.79 (inactive)	2.72	0.911 (inactive)	0.12	0.938	0.967	-0.128	0.907	0.492	0.462	-0.601 (inactive)	1.18	1.26	-0.0167	0.483	0.168	0.777
C=CCNC(=O)[C@@H]1[C@H]2C(=O)O[C@H](c3ccccc3)[C@H](c3ccccc3)N2[C@H](c2ccc(O)cc2)[C@@]12C(=O)N(C(=O)OCCOC)c1ccc(C#CCCO)cc12	1.41	0.434 (inactive)	0.53 (inactive)	1.17 (inactive)	2.57	-0.369 (inactive)	0.0278	0.686	0.52	0.189	1.25	0.373	0.42	-0.591 (inactive)	1.37	1.04	0.683	1.12	0.921	0.616
COc1cc(NN2C(C(O)c3ccccc3)C=CC3C(=O)N(C)C(=O)C32)cc(OC)c1OC (stereo not given)	1.53	0.679 (inactive)	0.529 (inactive)	0.328 (inactive)	2.98	-0.852 (inactive)	0.12	0.27	0.832	-0.0581	0.618	0.195	0.8	-0.676 (inactive)	0.422	0.843	0.187	0.362	-0.186	0.784
